Reference: PubChem BioAssay (EPA / NIEHS)
Inconclusive results are not listed. Active and inactive are the calls of the source. The calls were made as follows: active = hit-call score of the fitted dose curve at least 0.9, where 1 is the maximum; inconclusive = response in the unintended direction; inactive = score below 0.9.

Columns and labels:
[1] = TOX21_p53_BLA_p2_viability: Viability Assessment in the Tox21 HCT-116 p53 Agonism Beta-lactamase Assay, Phase 2 (AID 2283591);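 also: actives lower the ATP signal meaning cytotoxicity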
Summary of the method: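 Cytotoxicity readout: CellTiter-Glo ATP luminescence, 30 min at room temperature, after the beta-lactamase read. Cells were HCT116 exposed 16 h at 37C to compounds pin-transferred at 217-fold dilution from DMSO stocks.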

[2] = target: Cellular tumor antigen p53 (Homo sapiens) (UniProt P04637); assay: TOX21_p53_BLA_p2_ratio: Tox21 HCT-116 p53 Agonism Beta-lactamase Assay, Ratio, Phase 2 (AID 2283592)
Cellular tumor antigen p53 (Homo sapiens), sequence (P04637 whole entry, looked up): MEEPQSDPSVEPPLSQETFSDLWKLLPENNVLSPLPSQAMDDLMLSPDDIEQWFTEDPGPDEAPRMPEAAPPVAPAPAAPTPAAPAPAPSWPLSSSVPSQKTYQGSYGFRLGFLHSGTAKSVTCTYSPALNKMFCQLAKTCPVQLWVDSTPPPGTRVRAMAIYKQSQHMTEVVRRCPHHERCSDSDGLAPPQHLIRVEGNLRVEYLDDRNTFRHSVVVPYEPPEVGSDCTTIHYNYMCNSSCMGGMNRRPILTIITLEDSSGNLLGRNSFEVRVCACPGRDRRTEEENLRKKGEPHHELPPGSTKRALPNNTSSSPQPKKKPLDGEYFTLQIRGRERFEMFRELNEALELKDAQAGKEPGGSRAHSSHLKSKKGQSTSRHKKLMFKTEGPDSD
Summary of the method: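 Readout: blue/green (460/530 nm) FRET emission ratio after 2 h CCF4-AM loading at room temperature, excitation 405 nm. HCT116 p53 bla cells, 16 h compound exposure at 37C, 5% CO2; agonist direction fitted against DMSO baseline.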

[3] = TOX21_p53_BLA_p3_viability: Viability Assessment in the Tox21 HCT-116 p53 Agonism Beta-lactamase Assay, Phase 3 (AID 2283593);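 also: cells exposed to compound for 16 h before reading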
Summary of the method: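 Cellular ATP was quantified by CellTiter-Glo luminescence, read after 30 min at room temperature. Beforehand, HCT116 cells (4000/well) received compound 5 h post-seeding, 217-fold diluted from DMSO, then incubated 16 h at 37C.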

[4] = target: Cellular tumor antigen p53 (Homo sapiens) (UniProt P04637); assay: TOX21_p53_BLA_p3_ratio: Tox21 HCT-116 p53 Agonism Beta-lactamase Assay, Ratio, Phase 3 (AID 2283596)
Summary of the method: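 Cells were seeded at 4000/well, rested 5 h at 37C, then dosed with DMSO compound solutions (217-fold dilution) for 16 h. CCF4-AM substrate was loaded for 2 h at room temperature, and the 460/530 nm emission ratio was fitted for gain of signal versus DMSO.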

[5] = TOX21_p53_BLA_p4_viability: Viability Assessment in the Tox21 HCT-116 p53 Agonism Beta-lactamase Assay, Phase 4 (AID 2283597);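 also: hits lower the luminescence signal meaning cytotoxicity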
Summary of the method: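 ATP content by CellTiter-Glo luminescence, 30 min RT, read after the beta-lactamase ratio step. Cells: HCT116, 4000/well, compound added after 5 h, exposure 16 h at 37C. Signal loss = reduced viability.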

[6] = target: Cellular tumor antigen p53 (Homo sapiens) (UniProt P04637); assay: TOX21_p53_BLA_p5_ratio: Tox21 HCT-116 p53 Agonism Beta-lactamase Assay, Ratio, Phase 5 (AID 2283599)
Summary of the method: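 Beta-lactamase reporter ratio (blue 460 nm over green 530 nm, 405 nm excitation) after 2 h CCF4-AM loading, in HCT-116 cells exposed 16 h at 37 C to compounds pinned at 217-fold dilution. Increases relative to DMSO baseline scored.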

[7] = TOX21_p53_BLA_p5_viability: Viability Assessment in the Tox21 HCT-116 p53 Agonism Beta-lactamase Assay, Phase 5 (AID 2283600)
Summary of the method: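 ATP luminescence (CellTiter-Glo, 30 min, RT) served as the viability read-out, with loss of signal indicating cytotoxicity. Compounds in DMSO were pinned at a 217-fold dilution onto 4000 cells/well and incubated 16 h, 37C.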

[8] = target: Cellular tumor antigen p53 (Homo sapiens) (UniProt P04637); assay: TOX21_p53_BLA_p4_ratio: Tox21 HCT-116 p53 Agonism Beta-lactamase Assay, Ratio, Phase 4 (AID 2283601)
Summary of the method: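 Signal is the blue/green (460nm/530nm) ratio of cleaved versus uncleaved CCF4-AM substrate, read after 2 h substrate loading. Cells were HCT116 carrying the p53-responsive beta-lactamase reporter, dosed 16 h at 37C, 5% CO2; CellTiter-Glo measured in parallel.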

THRB (gene 7068) = THRB (gene 7068) (UniProt P10828); assay: TOX21_TRB_BLA_Antagonist_Followup_ratio: Tox21 Thyroid Hormone Receptor beta Antagonism Beta-lactamase (BLA) Follow-Up Assay, Ratio (AID 2283958)
THRB (gene 7068), sequence (P10828 whole entry, looked up, the tested form may be a part): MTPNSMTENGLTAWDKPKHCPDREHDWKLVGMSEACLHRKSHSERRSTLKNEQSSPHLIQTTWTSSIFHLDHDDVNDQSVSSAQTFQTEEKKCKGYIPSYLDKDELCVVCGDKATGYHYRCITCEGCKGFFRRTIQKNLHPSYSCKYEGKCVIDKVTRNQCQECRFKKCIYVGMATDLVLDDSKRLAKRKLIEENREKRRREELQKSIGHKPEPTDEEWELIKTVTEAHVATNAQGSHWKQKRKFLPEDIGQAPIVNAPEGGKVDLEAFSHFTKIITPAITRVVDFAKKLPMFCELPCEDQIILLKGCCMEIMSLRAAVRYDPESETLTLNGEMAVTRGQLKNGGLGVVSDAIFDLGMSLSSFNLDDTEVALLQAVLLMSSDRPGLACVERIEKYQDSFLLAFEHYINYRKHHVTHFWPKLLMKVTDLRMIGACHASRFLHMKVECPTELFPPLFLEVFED
Summary of the method: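 Read-out: blue/green (460:530 nm) ratio of cleaved to uncleaved CCF4-AM after 2 h at room temperature, fitted against DMSO baseline. HEK293T UAS-bla cells carrying GAL4-human TRβ LBD were exposed 18 h, 37C/5% CO2.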

[9] = TOX21_TRB_BLA_Antagonist_Followup_viability: Viability Assessment in the Tox21 Thyroid Hormone Receptor beta Antagonism Beta-lactamase (BLA) Follow-Up Assay (AID 2283961)
Summary of the method: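 Viability read as CellTiter-Glo ATP luminescence (loss of signal = cytotoxicity) in the same plates as the TRβ-bla readout. TRβ-LBD/GAL4 UAS-bla HEK293T cells were exposed to compounds, 11 concentrations in triplicate, for 18 h at 37C/5% CO2.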

[10] = target: Retinoic acid receptor RXR-alpha (Homo sapiens) (UniProt P19793); assay: TOX21_TR_RXR_BLA_Antagonist_Followup_ratio: Tox21 Thyroid Hormone Receptor beta Retinoid X Receptor alpha (RXRa) Antagonism Beta-lactamase (BLA) Follow-Up Assay, Ratio (AID 2283972)
Retinoic acid receptor RXR-alpha (Homo sapiens), sequence (P19793 whole entry, looked up, the tested form may be a part): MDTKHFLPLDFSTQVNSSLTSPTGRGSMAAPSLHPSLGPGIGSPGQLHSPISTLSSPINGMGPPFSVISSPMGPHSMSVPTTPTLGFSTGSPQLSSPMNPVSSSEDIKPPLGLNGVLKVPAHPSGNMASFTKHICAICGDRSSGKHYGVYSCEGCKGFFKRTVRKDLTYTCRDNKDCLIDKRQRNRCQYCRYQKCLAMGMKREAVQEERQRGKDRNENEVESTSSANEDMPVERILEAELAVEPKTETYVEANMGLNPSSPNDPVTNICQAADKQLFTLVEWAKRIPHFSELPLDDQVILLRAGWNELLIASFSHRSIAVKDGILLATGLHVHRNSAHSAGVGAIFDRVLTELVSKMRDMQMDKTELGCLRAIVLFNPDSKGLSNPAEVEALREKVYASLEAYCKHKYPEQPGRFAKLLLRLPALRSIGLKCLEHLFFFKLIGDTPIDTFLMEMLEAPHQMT
Summary of the method: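 Beta-lactamase reporter readout as cleaved/uncleaved substrate ratio (460:530 nm) after 2 h substrate loading at room temperature. GAL4-RXRa bla HEK293T cells were exposed 16 h at 37C to 11-point compound series; loss of signal scored against DMSO baseline.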

[11] = TOX21_TR_RXR_BLA_Antagonist_Followup_viability: Viability Assessment in the Tox21 Thyroid Hormone Receptor beta Retinoid X Receptor alpha (RXRa) Antagonism Beta-lactamase (BLA) Follow-Up Assay (AID 2283979)
Summary of the method: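 Follow-up compounds (11 concentrations, triplicate) were incubated 16 h at 37C/5% CO2 with HEK293T RXRa-bla cells seeded at 2,500/well in charcoal-stripped-serum medium. ATP content by CellTiter-Glo luminescence gave viability; curves fitted in both directions against DMSO.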

Measured: outcome

CCC[C@@]1(CCc2ccccc2)CC(O)=C([C@H](CC)c2cccc(NS(=O)(=O)c3ccc(C(F)(F)F)cn3)c2)C(=O)O1
inactive: all assays above
